# Measured values: the supplement of paper PMC8728848
# Shown is part of a subset that was picked to be rich in the strongest signals.
# B1: SBD-G4S3-SBD (protein)
# chain: MASIPSSASVQLDSYNYDGSTFSGKIYVKNIAYSKKVTVVYADGSDNWNNNGNIIAASFSGPISGSNYEYWTFSASVKGIKEFYIKYEVSGKTYYDNNNSANYQVSTGGGGSGGGGSGGGGSEFASIPSSASVQLDSYNYDGSTFSGKIYVKNIAYSKKVTVVYADGSDNWNNNGNIIAASFSGPISGSNYEYWTFSASVKGIKEFYIKYEVSGKTYYDNNNSANYQVST
# Experiments:
# Experiment in all cases: glycan array binding signal (z-score within array); higher = stronger binding
# Details in all cases: glycan notation: IUPAC condensed, linker removed
# [1] = target: Fuc(a1-2)Gal(b1-3)GalNAc(a1-3)[Fuc(a1-2)]Gal(b1-4)GlcNAc
# Procedure, shortened: (§1)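 Glycan array data came from 3228 arrays in the Consortium for Functional Glycomics database, and only arrays with an available protein sequence were kept. Glycan names were put into IUPAC-condensed notation, and columns mapping to the same glycan were averaged. The binding signal is a within-array Z-score, averaged across arrays of one protein sequence run at different concentrations or buffers and across linkers. A negative Z-score can be read as non-binding.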
# [2] = target: Fuc(a1-2)Gal(b1-4)GlcNAc(b1-3)Gal(b1-4)GlcNAc(b1-2)Man(a1-3)[Fuc(a1-2)Gal(b1-4)GlcNAc(b1-3)Gal(b1-4)GlcNAc(b1-2)Man(a1-6)]Man(b1-4)GlcNAc(b1-4)GlcNAc
# Procedure, shortened: as §1
# [3] = target: Fuc(a1-2)[Gal(a1-3)]Gal(b1-4)[Fuc(a1-3)]GlcNAc(b1-3)GalNAc
# Procedure, shortened: as §1
# [4] = target: Fuc(a1-2)[GalNAc(a1-3)]Gal(b1-3)GalNAc(a1-3)[Fuc(a1-2)]Gal(b1-4)GlcNAc
# Procedure, shortened: as §1
# [5] = target: Fuc(a1-2)[GalNAc(a1-3)]Gal(b1-4)GlcNAc(b1-2)Man(a1-3)[Fuc(a1-2)[GalNAc(a1-3)]Gal(b1-4)GlcNAc(b1-2)Man(a1-6)]Man(b1-4)GlcNAc(b1-4)GlcNAc
# Procedure, shortened: as §1
# [6] = target: Fuc(a1-2)[GalNAc(a1-3)]Gal(b1-4)[Fuc(a1-3)]GlcNAc(b1-3)GalNAc
# Procedure, shortened: as §1
# [7] = target: Fuc(a1-3)[Gal(b1-4)]Glc6S
# Procedure, shortened: as §1
# [8] = target: Fuc(a1-3)[Gal(b1-4)]GlcNAc
# Procedure, shortened: as §1
# [9] = target: Gal(a1-3)Gal(b1-3)[Fuc(a1-4)]GlcNAc(b1-2)Man(a1-3)[Gal(a1-3)Gal(b1-3)[Fuc(a1-4)]GlcNAc(b1-2)Man(a1-6)]Man(b1-4)GlcNAc(b1-4)GlcNAc
# Procedure, shortened: as §1
# [10] = target: Gal(a1-3)Gal(b1-4)[Fuc(a1-3)]GlcNAc(b1-2)Man(a1-3)[Gal(a1-3)Gal(b1-4)[Fuc(a1-3)]GlcNAc(b1-2)Man(a1-6)]Man(b1-4)GlcNAc(b1-4)GlcNAc
# Procedure, shortened: as §1
# [11] = target: Gal(b1-3)GalNAc(b1-3)Gal(a1-4)Gal(b1-4)Glc
# Procedure, shortened: as §1
# [12] = target: Gal(b1-3)GalNAc(b1-4)[Neu5Ac(a2-3)]Gal(b1-4)Glc
# Procedure, shortened: as §1
# [13] = target: Gal(b1-3)GlcNAc(b1-2)Man(a1-3)[Gal(b1-3)GlcNAc(b1-2)Man(a1-6)]Man(b1-4)GlcNAc(b1-4)GlcNAc
# Procedure, shortened: as §1
# [14] = target: Gal(b1-3)GlcNAc(b1-3)Gal(b1-4)GlcNAc(b1-6)[Gal(b1-3)GlcNAc(b1-3)]Gal(b1-4)Glc
# Procedure, shortened: as §1
# Gal(b1-3)GlcNAc6S = target: Gal(b1-3)GlcNAc6S
# Procedure, shortened: as §1
# [15] = target: Gal(b1-3)[Fuc(a1-4)]GlcNAc(b1-6)GalNAc
# Procedure, shortened: as §1
# [16] = target: Gal(b1-3)[GlcNAc(b1-6)]GalNAc
# Procedure, shortened: as §1
# [17] = target: Gal(b1-3)[Neu5Ac(a2-6)]GlcNAc(b1-4)Gal(b1-4)Glc
# Procedure, shortened: as §1
# [18] = target: Gal(b1-4)GlcNAc(b1-2)Man(a1-3)[Man(a1-6)]Man(b1-4)GlcNAc(b1-4)GlcNAc
# Procedure, shortened: as §1
# [19] = target: Gal(b1-4)GlcNAc(b1-2)[Gal(b1-4)GlcNAc(b1-6)]Man(a1-6)[Gal(b1-4)GlcNAc(b1-2)Man(a1-3)]Man(b1-4)GlcNAc(b1-4)[Fuc(a1-6)]GlcNAc
# Procedure, shortened: as §1
# [20] = target: Gal(b1-4)GlcNAc(b1-3)Gal(b1-3)GalNAc
# Procedure, shortened: as §1
# [21] = target: Gal(b1-4)GlcNAc(b1-3)Gal(b1-4)GlcNAc(b1-3)Gal(b1-4)GlcNAc(b1-2)Man(a1-3)[Gal(b1-4)GlcNAc(b1-3)Gal(b1-4)GlcNAc(b1-3)Gal(b1-4)GlcNAc(b1-2)Man(a1-6)]Man(b1-4)GlcNAc(b1-4)GlcNAc
# Procedure, shortened: as §1
# [22] = target: Gal(b1-4)GlcNAc(b1-3)Gal(b1-4)GlcNAc(b1-3)Gal(b1-4)GlcNAc(b1-3)Gal(b1-4)GlcNAc(b1-2)Man(a1-3)[Gal(b1-4)GlcNAc(b1-3)Gal(b1-4)GlcNAc(b1-3)Gal(b1-4)GlcNAc(b1-3)Gal(b1-4)GlcNAc(b1-2)Man(a1-6)]Man(b1-4)GlcNAc(b1-4)[Fuc(a1-6)]GlcNAc
# Procedure, shortened: as §1
binder,measurement,setting,value
B1,glycan array binding signal (z-score),[1],-0.396
same,glycan array binding signal (z-score),[2],-0.362
same,glycan array binding signal (z-score),[3],0.033
same,glycan array binding signal (z-score),[4],1.17
same,glycan array binding signal (z-score),[5],6.16
same,glycan array binding signal (z-score),[6],4.46
same,glycan array binding signal (z-score),[7],2
same,glycan array binding signal (z-score),[8],-0.355
same,glycan array binding signal (z-score),[9],7.53
same,glycan array binding signal (z-score),[10],0.036
same,glycan array binding signal (z-score),[11],-0.324
same,glycan array binding signal (z-score),[12],-0.263
same,glycan array binding signal (z-score),[13],4.15
same,glycan array binding signal (z-score),[14],-0.42
same,glycan array binding signal (z-score),Gal(b1-3)GlcNAc6S,-0.404
same,glycan array binding signal (z-score),[15],4.38
same,glycan array binding signal (z-score),[16],-0.371
same,glycan array binding signal (z-score),[17],-0.092
same,glycan array binding signal (z-score),[18],-0.387
same,glycan array binding signal (z-score),[19],4.53
same,glycan array binding signal (z-score),[20],-0.052
same,glycan array binding signal (z-score),[21],1.38
same,glycan array binding signal (z-score),[22],7.46
